From PubChem
An excerpt weighted towards active compounds, which were near 3.6% of everything screened.
ERb coact inh: ER-beta (human) coactivator binding inhibition; Q92731; TR-FRET ER-beta LBD / SRC1-Cy5 peptide binding; receptor agonist-loaded with 1 µM estradiol; inhibition, % at 25.6 µM; 1.3% of 86,000 active; AID 633;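 active = compounds whose percent inhibition of the receptor-coactivator binding signal exceeds about 50% in the single-dose screen, limit read from the data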;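 note: 0% = receptor plus peptide wells without compound and 100% = peptide-only wells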
IL1B cytotox: toxic to HUVEC cells under IL-1B stimulation; HUVEC cell count loss, Hoechst imaging, IL-1B stimulated; cell count reduction, % at 2 µM; 0.41% of 94,000 active; AID 845;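 active = cell count reduction more than 3 SD above the screen-wide mean, cut at about 70% in these data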;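 note: normalized per plate to untreated control cells as the no-loss baseline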
NFkB transloc inh: blocks IL-1B driven NFkB nuclear translocation in HUVEC cells; inhibition, % at 2 µM; HUVEC IL-1B NFkB p65 nuclear translocation imaging; 0.43% of 94,000 active; AID 796;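 active = inhibition above about 30% together with a positive call from visual inspection of the well image, limit read from the data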;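 note: nuclear over cytoplasmic p65 intensity ratio measured by imaging; 0% = IL-1B stimulated DMSO wells and 100% = unstimulated DMSO wells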
IL1B NFkB pot: enhances IL-1B driven NFkB nuclear translocation | HUVEC IL-1B NFkB p65 nuclear translocation imaging | activation, % at 2 µM | 0.3% of 94,000 active | AID 819;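 active = activation above 40%, about the mean plus 3 SD, also judged a hit on visual image review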;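 note: percent activation is computed from the nuclear over cytoplasmic p65 intensity ratio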
ERa coact inh: blocks coactivator binding to human estrogen receptor alpha; 1.7% of 86,000 active; TR-FRET ER-alpha LBD / SRC-1 peptide, estradiol-bound; inhibition, % at 25.6 µM; P03372; in the data active = inhibition above about 50%;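 note: 0% = receptor plus peptide control and 100% = peptide only without receptor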
Target sequence (P03372 whole entry, looked up, the tested form may be a part): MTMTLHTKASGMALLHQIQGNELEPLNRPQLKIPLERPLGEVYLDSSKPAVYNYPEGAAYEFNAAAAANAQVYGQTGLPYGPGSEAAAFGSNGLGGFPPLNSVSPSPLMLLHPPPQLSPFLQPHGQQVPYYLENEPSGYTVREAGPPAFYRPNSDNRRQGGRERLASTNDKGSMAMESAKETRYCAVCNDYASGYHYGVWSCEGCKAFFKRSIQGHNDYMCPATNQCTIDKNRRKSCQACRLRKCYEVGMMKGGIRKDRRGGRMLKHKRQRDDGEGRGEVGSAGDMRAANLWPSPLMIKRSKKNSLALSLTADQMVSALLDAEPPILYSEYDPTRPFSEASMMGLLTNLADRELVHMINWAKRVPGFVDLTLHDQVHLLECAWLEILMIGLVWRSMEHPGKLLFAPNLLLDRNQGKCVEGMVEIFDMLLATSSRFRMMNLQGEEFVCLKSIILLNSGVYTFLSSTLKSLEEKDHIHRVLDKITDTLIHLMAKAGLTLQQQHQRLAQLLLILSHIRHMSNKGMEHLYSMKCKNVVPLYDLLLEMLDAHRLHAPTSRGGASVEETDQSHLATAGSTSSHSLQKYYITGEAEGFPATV
ERa SRC1 pot: enhances coactivator binding to human estrogen receptor alpha. P03372. TR-FRET ERalpha-LBD/SRC-Cy5 coactivator binding, 2 h; 100 = basal binding, no effect. coactivator binding (% of control), % at 25.6 µM. 1.3% of 86,000 active. AID 639; in the data active = activity above about 200%;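 note: binding measured in presence of low estradiol as agonist stimulus; 0% = peptide alone without receptor and 100% = receptor with peptide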
The depositor's hits bear a star; . = not tested or not shown; [ ] = dose if it differs, or a comment.

SMILES	ERb coact inh	IL1B cytotox	NFkB transloc inh	IL1B NFkB pot	ERa coact inh	ERa SRC1 pot
CCOC(=O)C1=C(c2ccccc2)O/C(=C(\C(=O)OC)C(F)(F)F)S1	9	10	0	0	8	270*[fluorescence artefact?]
Cn1c(=O)n(CC(=O)N2CCOCC2)c2ccccc21	3	-4	-17	17	6	94
COc1ccc(OCCn2cc(/C(N)=N/O)c3ccccc32)cc1	-7	-22	11	-11	-12	118
Cc1cccc(-c2nnc3n2N=C(c2ccc(Br)cc2)CS3)c1	38	.	.	.	56*[fluorescence artefact?]	297*
CCC1(C)Cc2c(sc3c2c(=O)n(C)c2nnc(SCc4ccc5c(c4)OCO5)n32)CO1 (stereo unspecified)	69*[fluorescence artefact?]	-36	1	-1	87*[fluorescence artefact?]	125
COC(=O)CSc1nnc(CNC(=O)c2ccccc2OC)n1C	15	-6	4	-4	3	95
CC(C)C(=O)c1cn(CC(=O)NCC2CCCO2)c2ccccc12 (stereo unspecified)	-3	9	5	-5	-4	112
CC(C)NC(=O)c1ccc(C2SCC(=O)N2Cc2ccccc2)cc1 (stereo unspecified)	16	-34	-10	10	16	107
Cc1cc(=O)[nH]c(SCCCOc2ccc(F)cc2)n1	-9	2	-3	3	-6	94
CCCCOC(=O)Nc1ccccc1C(N)=O	-6	.	.	.	-7	114
CN(C)S(=O)(=O)N1CCN(CC(O)COc2ccc3cc(Br)ccc3c2)CC1 (stereo unspecified)	-6	0	9	-9	0	119
Cn1nc(CC(=O)NC2CCCCCCCCCCC2)c2ccccc2c1=O	55*[fluorescence artefact?]	7	6	-6	91*[fluorescence artefact?]	50
CCN1C(=O)/C(=C/N(C(C)=O)c2ccccc2)N(c2ccccc2)C1=S	18	-29	43*	-43	-7	112
CN(C)/C=C1\C(=O)c2ccc(N(C)C)nc2CC1c1ccccc1 (stereo unspecified)	7	.	.	.	-1	109
O=C(N/N=C/c1cccc(C(F)(F)F)c1)C1CCN(c2ncc(C(F)(F)F)cc2Cl)CC1	.	-9	-3	3	.	.
S=c1[nH]ncn1-c1ccccn1	2	-21	-20	20	-8	118
Cc1cc(Cl)c(OCCCSc2nc(C)cc(=O)[nH]2)c(Br)c1	-12	90*	10	-10	1	101
CCCc1cc2c(=O)c(-c3ccc4c(c3)OCCO4)coc2cc1OC(=O)c1ccco1	21	-11	10	-10	51*	122
Cc1ccccc1NC(=O)c1cnc2ccccn2c1=O	.	-27	3	-3	.	.
Cc1sc2ncnc(OCC(=O)N3CCN(S(=O)(=O)c4ccccc4)CC3)c2c1C	.	-10	10	-10	.	.
COc1ccc(/C(N)=N/OC(=O)CSc2ccccc2)cc1OC	8	11	20	-20	-9	93
CSc1ccc(CNc2ccc(Cl)cc2)cc1	.	-20	-10	9	.	.
Cc1ccccc1Nc1nc(CSc2nnc(-c3ccoc3C)n2C)cs1	7	0	7	-7	0	92
CCOc1ccccc1C(=O)Nc1cccc(-c2nnc(-c3ccccc3)o2)c1	25	-14	-4	4	39	317*[fluorescence artefact?]
Cc1cccc(NC(=O)c2sc3nc(-c4ccccc4)cn3c2C)n1	-14	-24	-5	5	-29	144
SMILES	ERb coact inh	IL1B cytotox	NFkB transloc inh	IL1B NFkB pot	ERa coact inh	ERa SRC1 pot
COC(=O)c1ccc(CSc2nc3c(c(=O)n2-c2ccc(C)cc2)SCC3)o1	27	.	.	.	21	336*[fluorescence artefact?]
O=C(CSc1nnc2scc(-c3ccccc3)n12)c1ccc2c(c1)OCCO2	3	.	.	.	-26	437*[fluorescence artefact?]
O=C(CC1C(=O)NCCN1C(=O)c1ccc(F)cc1)OCc1ccccc1 (stereo unspecified)	2	92*	-13	13	-5	91
S=c1[nH]nc(-c2ccccc2Cl)n1CC1CCCO1 (stereo unspecified)	-25	70*	-23	23	-18	95
COc1cccc(-c2csc3nnc(SCC(=O)c4ccc(NC(C)=O)cc4)n23)c1	7	11	-4	4	32	224*
CCSc1nnc(NC(=O)C(CC)Oc2ccccc2)s1 (stereo unspecified)	-4	.	.	.	-1	116
CC(C)n1c(SCCCc2ccccc2)nc2c1c(=O)[nH]c(=O)n2C	.	11	38*	-38	.	.
COc1ccc(N2C(=O)c3ccc(NC(C)=O)cc3C2=O)cc1	6	-8	7	-7	-9	107
CCOC(=O)c1sc(N)nc1-c1ccccc1	-2	6	6	-6	-8	103
COC(=O)c1ccc(CSc2nc3c(cnn3-c3ccc(C)c(C)c3)c(=O)[nH]2)o1	45	-21	-4	4	80*	129
COc1ccc(-c2nc(C3CCCCC3)no2)cc1OC	.	6	-2	2	.	.
CCOc1ccc(C(CCc2ccccc2)NC(=O)c2ccccc2F)cc1OCC (stereo unspecified)	.	8	4	-4	.	.
Cc1ccsc1-c1nc(CSCC(=O)NCc2ccc3c(c2)OCO3)c(C)o1	2	2	17	-17	1	107
O=C(Nc1ccc2c(c1)OCO2)c1cccc2c1C(=O)N(Cc1cccnc1)C2	61*	.	.	.	77*[fluorescence artefact?]	32
CCN1CCN(Cc2ccc(NC(=O)Nc3ccccc3Cl)cc2)CC1	11	.	.	.	-5	261*
COc1ccc(S(=O)(=O)N(CCCN2CCOCC2)Cc2ccc(OC)c(OC)c2)cc1	1	.	.	.	-9	132
O=C(c1cn(-c2ccccc2)nc1-c1ccncc1)n1nnc2ccccc21	26	-17	-30	30	33	216*
O=C(CSc1nnc(Cc2cc(=O)[nH]c(=O)[nH]2)n1-c1ccccc1)NCC1CCCO1 (stereo unspecified)	-2	93*	15	-15	-5	117
COc1ccc(C2=NOC(C(=O)NCc3ccc(F)cc3)C2)cc1OC (stereo unspecified)	34	17	9	-9	70*[fluorescence artefact?]	67
COc1ccc(NC(=O)c2sc3cc(C(F)(F)F)cnc3c2-c2cccs2)cc1	27	.	.	.	34	233*[fluorescence artefact?]
CCNc1nc(NC(C)C)nc(Nn2cnnc2)n1	.	90*	96*	-96	.	.
Cc1ccc(-c2nn3c(C)nnc3s2)cc1NC(=O)COc1ccc(Cl)cc1	9	-5	-1	1	7	325*
O=C(OCCN1C(=O)c2ccccc2C1=O)c1cccc(OC(F)F)c1	3	-4	1	-1	3	126
CCOC(=O)c1c(C)oc2c1c(C=NC1CCS(=O)(=O)C1)c(O)c1ccccc12 (stereo unspecified)	44	-52	10	-9	70*	79
CCOC(=O)COn1c(=O)c(=O)n(O)c2ccccc21	50*[fluorescence artefact?]	.	.	.	36	74
